Compound activity deposited in PubChem BioAssay by National Center for Advancing Translational Sciences (NCATS).
Hits are enriched below; roughly 15% of the tested compounds scored in any of these assays.
12-LOX inh: blocks human arachidonate 12S-lipoxygenase; P18054; purified 12hLO, xylenol orange hydroperoxide absorbance; Potency, µM (highest dose often 108 µM), for inactives: top-dose activity change, negative = inhibition, most hits filed as inhibitors; 1.1% of 580,000 active; AID 1671190
Target sequence (P18054 whole entry, looked up): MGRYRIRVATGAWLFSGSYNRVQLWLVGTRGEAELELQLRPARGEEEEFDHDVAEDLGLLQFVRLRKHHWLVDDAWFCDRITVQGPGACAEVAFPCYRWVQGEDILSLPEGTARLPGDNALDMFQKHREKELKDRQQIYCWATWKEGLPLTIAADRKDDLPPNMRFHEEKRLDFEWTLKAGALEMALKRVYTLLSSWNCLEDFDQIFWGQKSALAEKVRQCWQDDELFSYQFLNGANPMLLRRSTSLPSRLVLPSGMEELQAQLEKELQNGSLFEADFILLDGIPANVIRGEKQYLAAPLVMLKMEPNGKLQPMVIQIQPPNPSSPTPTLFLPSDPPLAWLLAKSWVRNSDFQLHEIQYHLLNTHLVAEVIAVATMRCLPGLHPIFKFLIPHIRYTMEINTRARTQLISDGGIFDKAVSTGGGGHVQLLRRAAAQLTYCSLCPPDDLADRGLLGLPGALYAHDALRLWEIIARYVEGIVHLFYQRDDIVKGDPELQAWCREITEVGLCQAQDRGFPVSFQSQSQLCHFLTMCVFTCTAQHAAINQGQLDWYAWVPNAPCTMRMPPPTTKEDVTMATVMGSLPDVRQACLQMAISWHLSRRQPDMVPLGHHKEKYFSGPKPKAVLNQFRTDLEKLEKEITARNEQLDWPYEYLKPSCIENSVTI
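Hydroperoxide product was detected by ferrous iron/xylenol orange as the 573 to 405 nm absorbance ratio. Arachidonic acid at 40 uM (final) was turned over for 30 min at room temperature by 150 nM human 12hLO, pH 7.0 Hepes buffer, after 15 min compound preincubation.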
TDP1 cell noCPT: qHTS for Inhibitors of human tyrosyl-DNA phosphodiesterase 1 (TDP1): qHTS in cells in absence of CPT. AID 686978, 2013. Potency, µM (titrated, usually from 46.2 µM), for inactives: at the top dose activity change, negative = growth inhibition, hits mostly inhibitors. 15% of 420,000 active. DT40 Tdp1-/- hTDP1 cells, no CPT, ATP luminescence, 48 h; note: nearly all actives have a fitted effect of over 55% in size
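Growth kinetics read by CellTiter-Glo luminescence after ≥48 hr at 37 °C. Cells: DT40 Tdp1-/- stably carrying human TDP1, 400 per well, compound exposure in the absence of CPT (DMSO vehicle).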
ELG1 DNA repair: inhibitors of ELG1-dependent DNA repair in HEK293T cells; HEK293T ELG1-luciferase reporter, luminescence, 16 h; DNA damage induced by 5-fluorouridine; Potency, µM (highest dose often 46.1 µM), without a hit: at the top dose activity change, negative = inhibition, usual class: inhibitors; 2.3% of 330,000 active; note: nearly all actives have a fitted effect of over 55% in size
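In this reporter screen, reduction of luminescence relative to DMSO vehicle indicated activity. Compounds and 5-fluorouridine were added together to 2,000 cells per well, incubated for 16 hr at 37 °C, then developed with ONE-Glo.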
RORg inh: blocks mouse ROR gamma transcriptional activity. Potency, µM (titrated, usually from 53.6 µM), without a hit: at the top dose activity change, negative = inhibition, most hits filed as inhibitors. Drosophila S2 Gal4-RORgamma UAS-luciferase reporter, 20 h. P51450. AID 2551. 5.4% of 310,000 active; note: nearly all actives have a fitted effect of over 60% in size
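Schneider cells (Drosophila), stable Gal4 DBD–ROR gamma + UAS-luc; 1 hr cmpd preincubation; Cu2+ induction 700 uM final; 20 hr ambient; luminescence.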
VP16 counter: inhibits Gal4-VP16 luciferase reporter, ROR gamma counter-screen; Drosophila S2 Gal4-VP16 UAS-luciferase, luminescence, 20 h; Potency, µM (highest dose often 53.6 µM), without a hit: top-dose activity, negative = inhibition, usual class: inhibitors; 3.5% of 310,000 active; AID 2546;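 note: Gal4-VP16 expression switched on by copper sulfate through the metallothionein promoter; nearly all actives have a fitted effect of over 50% in size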
TDP1 cell CPT: growth inhibition of DT40 Tdp1-/-;hTDP1 cells with camptothecin (screen for TDP1 inhibitors); chicken DT40 Tdp1-/-;hTDP1 cells + 20 nM CPT, ATP luminescence, 48 h; Potency, µM (series often up to 46.2 µM), for inactives: at the top dose activity change, negative = growth inhibition, usual class: inhibitors; 12% of 420,000 active; note: nearly all actives have a fitted effect of over 55% in size
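Chicken DT40 Tdp1-/- cells stably complemented with human TDP1 were seeded at 400 cells/well in medium containing 20 nM camptothecin, exposed to pin-transferred compounds, and grown at 37 °C for at least 48 hr. Viability was read as ATP luminescence.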
Starred values were filed as active, the others as inactive; [ ] = remark or other dose. Calls come from the whole dose curve; as a rule, active = well fitted curve in the direction sought with a large enough effect; inconclusive = small, poorly fitted or top-dose-only effect, or another doubt; inactive = no such curve, though single readings can be large; an effect the other way counts as inactive or inconclusive. % is set by controls: 0 for no effect and ±100 for the full control effect; potency is the fitted concentration of half-maximal effect.

Results for CN1CCN(c2ncnc3c2[nH]c2ccc(F)cc23)CC1 ?
12-LOX inh: 15%; TDP1 cell noCPT: inconclusive; ELG1 DNA repair: -12%; RORg inh: -23%; VP16 counter: -12%; TDP1 cell CPT: inconclusive

What do the screens show for `Cc1ccc2c(c1)C(CCN)C(=O)N2Cc1ccccc1` (centres undefined)?
12-LOX inh: inconclusive; TDP1 cell noCPT: 21µM*; RORg inh: -17%; VP16 counter: 1%; TDP1 cell CPT: inconclusive

How did Cc1ccc(NC(=S)NCCN(C2CCCCC2)C2CCCC2)cc1C do in these assays?
12-LOX inh: inconclusive; TDP1 cell noCPT: inconclusive; ELG1 DNA repair: inconclusive; RORg inh: 5µM*; VP16 counter: -1%[10 µM]; TDP1 cell CPT: 21µM*

Results for Cc1nn(CCC(=O)NNC(=S)Nc2ccccc2)c(C)c1Br ?
12-LOX inh: -12%; TDP1 cell noCPT: -26%; ELG1 DNA repair: inconclusive; RORg inh: 0.32µM*; VP16 counter: inconclusive; TDP1 cell CPT: -14%

What do the screens show for `CCc1ccc(NC(=O)c2cc(S(=O)(=O)N3CCCCCC3)ccc2F)cc1`?
12-LOX inh: inconclusive; TDP1 cell noCPT: 18µM*; TDP1 cell CPT: inconclusive

Results for COc1cccc(Nc2nc(NCC(C)C)nc3c2cnn3-c2ccccc2)c1 ?
12-LOX inh: -10%

What do the screens show for `C[C@@H]1CC=C[C@H]2[C@H]1C(=O)N(Cc1ccccc1)[C@H]2c1ccc(C(F)(F)F)cc1`?
12-LOX inh: 0%; TDP1 cell noCPT: 21µM*; ELG1 DNA repair: -4%; RORg inh: inconclusive; VP16 counter: 7%; TDP1 cell CPT: inconclusive

How did Cc1cc2nc(-c3ccc(OCc4ccccc4C)cc3)cc(C(F)(F)F)n2n1 do in these assays?
12-LOX inh: -20%; TDP1 cell noCPT: 16µM*; TDP1 cell CPT: inconclusive

How did CC(=O)c1cc(-c2ccccc2)n(CCC(=O)NC2CCCCCCC2)c1C do in these assays?
12-LOX inh: -6%; TDP1 cell noCPT: 23µM*; ELG1 DNA repair: -30%; RORg inh: 28%; VP16 counter: -15%; TDP1 cell CPT: inconclusive

What do the screens show for `COc1ccc(-c2nnc(C[C@@H]3C[C@@H](C(C)C)[C@H](CNCc4ccco4)C=C3C)o2)cc1`?
12-LOX inh: 44%

Results for O=C(c1ccc([N+](=O)[O-])o1)N1CCN(c2nc3c(F)cc(F)cc3s2)CC1 ?
12-LOX inh: 6%; TDP1 cell noCPT: inconclusive; ELG1 DNA repair: inconclusive; TDP1 cell CPT: inconclusive

Results for Cc1ccc([C@H]2C[C@@H](n3cc(-c4ccc(F)cc4)nn3)[C@H](O)CN2CC2CCCCC2)cc1 ?
12-LOX inh: -14%; TDP1 cell noCPT: inconclusive; TDP1 cell CPT: -87%

How did O=C(N(c1ccccc1)c1ccccc1)N(c1ccccc1)c1ccccc1 do in these assays?
12-LOX inh: 22%; TDP1 cell noCPT: 21µM*; ELG1 DNA repair: inconclusive; RORg inh: 5%; VP16 counter: 2%; TDP1 cell CPT: inconclusive

How did Clc1ccc(N=c2ssnc2Cl)nc1 do in these assays?
12-LOX inh: inconclusive; TDP1 cell noCPT: 2.6µM*; ELG1 DNA repair: 1%; RORg inh: 10µM*; VP16 counter: -7%; TDP1 cell CPT: 3.3µM*
